Experimental data taken from PubChem BioAssay AID489012 (National Center for Advancing Translational Sciences (NCATS), 2010).
Results filed as inconclusive are left out. A call without a number means that no potency is given here. Active and inactive are the calls of the source. The call rests on the fitted dose curve; in most records, active means well fitted activation curve with a large enough effect; inconclusive means small, poorly fitted or top-dose-only effect; inactive means no such curve, though single readings can be large or run the other way.

Target: Relaxin receptor 1 (Homo sapiens) (UniProt Q9HBX9)
Sequence (Q9HBX9 whole entry, looked up): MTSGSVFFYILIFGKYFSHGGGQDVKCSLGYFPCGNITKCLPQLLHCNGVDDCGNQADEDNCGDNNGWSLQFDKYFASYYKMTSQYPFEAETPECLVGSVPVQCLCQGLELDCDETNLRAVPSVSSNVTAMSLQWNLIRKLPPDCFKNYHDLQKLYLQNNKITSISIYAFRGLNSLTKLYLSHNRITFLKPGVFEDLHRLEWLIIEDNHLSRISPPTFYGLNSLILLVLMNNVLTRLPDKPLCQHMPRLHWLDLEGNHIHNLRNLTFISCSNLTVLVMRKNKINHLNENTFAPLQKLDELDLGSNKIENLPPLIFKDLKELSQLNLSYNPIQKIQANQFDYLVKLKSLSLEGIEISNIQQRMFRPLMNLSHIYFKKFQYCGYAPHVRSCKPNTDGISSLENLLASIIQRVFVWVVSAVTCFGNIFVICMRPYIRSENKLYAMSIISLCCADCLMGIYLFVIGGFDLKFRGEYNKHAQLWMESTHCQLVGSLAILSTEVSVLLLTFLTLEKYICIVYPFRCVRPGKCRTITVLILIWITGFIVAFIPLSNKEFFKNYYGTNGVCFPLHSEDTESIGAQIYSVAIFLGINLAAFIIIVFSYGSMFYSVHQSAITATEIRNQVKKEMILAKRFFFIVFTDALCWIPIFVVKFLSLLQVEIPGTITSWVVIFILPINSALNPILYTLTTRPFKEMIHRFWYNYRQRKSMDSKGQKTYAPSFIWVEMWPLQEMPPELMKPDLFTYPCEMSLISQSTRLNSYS
Assay: qHTS Assay for Agonists of the Relaxin Receptor RXFP1: RXFP1 Hit Validation; further: nearly all actives have a fitted effect of over 65% in size;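 on activation: cAMP rise lowers the TR-FRET signal in lysed cells with PDE4 inhibitor present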
Potency means the concentration at half of the fitted maximal effect.

Row | Structure (SMILES) | Potency
1 | O=C(O)c1ccc(N2C(=O)c3cccc4c(C(=O)O)ccc(c34)C2=O)cc1 | inactive
2 | NC(=O)c1ccccc1NC(=O)CC12CC3CC(CC(C3)C1)C2 | inactive
3 | CCc1ccc2n(-c3ccc(OC)cc3)c([S-])c(C(=O)Nc3cc(C)cc(C)c3)[n+]2c1 | 24.5 µM (active)
4 | Cc1ccc2[nH]c3c(=S)nc[nH]c3c2c1 | 3.88 µM (active)
5 | CC(=O)Nc1ccc(NC(=O)CSc2ccc3nnc(-c4ccccn4)n3n2)cc1 | inactive
6 | c1ccc(COn2nnc3ccccc32)c(COn2nnc3ccccc32)c1 | inactive
7 | C=CCSc1nc2c(c(=O)[nH]1)C(C(C)C)C(C#N)=C(N)O2 (configuration not stated) | 27.5 µM (active)
8 | COc1ccc(CNC(=O)CN2C(=O)NC(C)(c3cccc(Br)c3)C2=O)cc1 (configuration not stated) | inactive
9 | CC(C)n1cnc2c(N(C)c3cccc(Cl)c3)nc(N(CCO)CCO)nc21 | inactive
10 | O=C(Nc1ccccc1C(=O)NCCN1CCOCC1)c1ccco1 | inactive
11 | Cc1cccc2cc(C#N)c(SCC(=O)NCc3cccs3)nc12 | 17.3 µM (active)
12 | O=C(Nc1ccccc1C(=O)N1CCNCC1)c1ccco1 | inactive
13 | O=C(Nc1ccccc1C(=O)NCc1ccco1)c1ccco1 | inactive
14 | CC(C)c1ccccc1NC(=O)c1ccccc1NC(=O)C1CCCCC1 | inactive
15 | O=C(CSc1ccc2nnc(-c3ccncc3)n2n1)NCC1CCCO1 (configuration not stated) | inactive
16 | CCOC(=O)c1sc(NC(=O)CCc2ccc(OC)cc2)nc1C | 15.4 µM (active)
17 | CCCC(=O)Nc1ncnc2c1ncn2[C@@H]1O[C@@H]2COP(=O)(O)O[C@H]2[C@H]1OC(=O)CCC | 0.774 µM (active)
18 | Cn1c(=O)c2c(nc(SCC(=O)N3CCOCC3)n2C)n(C)c1=O | inactive
19 | Nc1ncnc2c1ncn2C1OC(CO)C(O)C1O (configuration not stated) | 1.74 µM (active)
20 | CN(CC(=O)Nc1ccccc1Cl)C(=O)COC(=O)Cc1c(F)cccc1Cl | inactive
21 | Cn1c(N)c(C(=O)CSc2nn(-c3ccc(F)cc3)c(=S)s2)c(=O)n(C)c1=O | 21.8 µM (active)
22 | COC(=O)c1c(NC(=O)c2cccc(N3C(=O)CCC3=O)c2)sc2c1CCN(C(C)=O)C2 | inactive
23 | S=c1nc[nH]c2c1[nH]c1ccccc12 | 6.9 µM (active)
24 | NC(=S)c1cc2ccc(O)cc2oc1=O | 7.74 µM (active)

Row | Structure (SMILES) | Potency
25 | CCN(CC)CCCN1C=C2C(=O)C(C)(OC(=O)C3CCCC3)C(=O)C=C2C=C1c1ccsc1 (configuration not stated) | inactive
26 | Nc1c(Cl)cc(-c2[nH]c3cc(C(=O)NCCO)ccc3c(=O)c2O)cc1Cl | 34.6 µM (active)
27 | O=C(O)CCNc1ccc(NCCC(=O)O)c2c1C(=O)c1ccccc1C2=O | inactive
28 | COc1ccccc1CNC(=O)CCCc1nnc2n(C)c(=O)c3sccc3n12 | inactive
29 | CCn1c(=O)c2cc(C(=O)Nc3cccc(C(C)=O)c3)sc2c2ccccc21 | inactive
30 | Cc1ccc(C(=O)Nc2ccccc2C(=O)NCc2ccco2)cc1 | inactive
31 | O=C(Nc1ccccc1C(=O)N1CCCCC1)c1ccco1 | inactive
32 | CCc1nn(CC(=O)NCCCN2CCOCC2)c(=O)c2cc3sccc3n12 | inactive
33 | CCOc1ccc2cc(C#N)c(SCC(=O)NC(C)CC)nc2c1 (configuration not stated) | 4.88 µM (active)
34 | CN1CCN(C(=O)CCc2nnc3ccc(N4CCC5(CC4)OCCO5)nn23)CC1 | inactive
35 | CCN(CC)S(=O)(=O)c1ccc(N2CCOCC2)c(NC(=O)c2cc([N+](=O)[O-])ccc2Cl)c1 | inactive
36 | CCOC(=O)CNC(=O)CSc1ccc2nnc(-c3cccnc3)n2n1 | inactive
37 | Cc1cc(C)n(C(=O)CCCn2cc([N+](=O)[O-])cn2)n1 | inactive
38 | CCOc1ccccc1NC(=O)CSc1ccc2nnc(-c3cccnc3)n2n1 | inactive
39 | Cc1c(C(=O)NNc2cc(=O)n(C)c(=O)n2C)cccc1[N+](=O)[O-] | inactive
40 | COc1cc(Cl)c(C)cc1NC(=O)c1ccc2c(c1)OCO2 | inactive
41 | Cc1ccc(CNC(=O)CCc2nnc3ccc(N4CCC5(CC4)OCCO5)nn23)cc1 | inactive
42 | CN(C)CCCn1c(SCC(=O)Nc2nc(-c3cccc(Br)c3)cs2)nc2ccccc2c1=O | inactive
43 | Cc1ccc(C(=O)Nc2ccccc2C(N)=O)o1 | inactive
44 | CCOC(=O)c1sc(=NC(=O)c2ccc(S(=O)(=O)N(C)c3ccccc3)cc2)n(C)c1C | 19.4 µM (active)
45 | O=C(Nc1ccccc1C(=O)NC1CCCCC1)c1ccco1 | inactive
46 | CC1(C)Cc2c(sc3ncnc(NN)c23)CO1 | inactive
47 | CCCc1nc(SCC(=O)NCC2CCCO2)c2c(=O)n(C)c(=O)n(C)c2n1 (configuration not stated) | inactive
